Test results as given in PubChem BioAssay (NCATS).
Where “and” joins values, the source holds several entries; their conditions need not be identical. Identical values can stand only once. Inconclusive results are not listed. Calls of active or inactive are those of the source. Calls follow the shape of the dose curve; as a rule, active = well fitted curve in the direction sought with a large enough effect; inconclusive = small, poorly fitted or top-dose-only effect, or another doubt; inactive = no such curve, though single readings can be large; an effect the other way counts as inactive or inconclusive.

Legend:
MKL-1 = test: qHTS assay to identify novel small-molecules to repurpose for Merkel cell carcinoma treatment (AID 1296009); settings: MCC and control cell lines, CellTiter-Glo viability, 72 h; series mostly up to 46 µM; also: nearly all actives have a fitted effect of over 60% in size
Summary of the method: (§1)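 qHTS format: cells treated with library compounds in DMSO across 8 (NPC) or 11 (MIPE) concentrations. Readout after 72 hr at 37 degree celsius was CellTiter-Glo luminescence.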

MKL-2 = test: as above; settings: MCC and control cell lines, CellTiter-Glo viability, 72 h; series mostly up to 46 µM
Summary of the method: as §1

UISO = test: as above; settings: MCC and control cell lines, CellTiter-Glo viability, 72 h; series mostly up to 46 µM
Summary of the method: as §1

WaGa = test: as above; settings: MCC and control cell lines, CellTiter-Glo viability, 72 h; series mostly up to 46 µM
Summary of the method: as §1

Es-2 = test: Primary qHTS to identify gynecologic anti-cancer compounds using libraries of approved drugs and bioactive compounds (AID 1345084); settings: Gynecologic cancer cell panel viability, ATPlite luminescence, 48 h; series mostly up to 57.5 µM; also: nearly all actives have a fitted effect of over 55% in size
Summary of the method: (§2)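 Luminescence from the ATPlite ATP-monitoring reagent indicates viable cell number; lower signal means cytotoxicity. Cells received compound 16 h after seeding and were exposed for 48 h across five concentrations.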

HeLa = test: as above; settings: Gynecologic cancer cell panel viability, ATPlite luminescence, 48 h; series mostly up to 57.5 µM
Summary of the method: as §2

Hek293T = test: as above; settings: Gynecologic cancer cell panel viability, ATPlite luminescence, 48 h, control line for the selectivity index; series mostly up to 57.5 µM
Summary of the method: as §2

JEG-3 = test: as above; settings: Gynecologic cancer cell panel viability, ATPlite luminescence, 48 h; series mostly up to 57.5 µM
Summary of the method: as §2

SKOV3 = test: as above; settings: Gynecologic cancer cell panel viability, ATPlite luminescence, 48 h; series mostly up to 57.5 µM
Summary of the method: as §2

Tov-21-G = test: as above; settings: Gynecologic cancer cell panel viability, ATPlite luminescence, 48 h; series mostly up to 57.5 µM
Summary of the method: as §2

Tov112D = test: as above; settings: Gynecologic cancer cell panel viability, ATPlite luminescence, 48 h; series mostly up to 57.5 µM
Summary of the method: as §2

C33A = test: as above; settings: Gynecologic cancer cell panel viability, ATPlite luminescence, 48 h; series mostly up to 57.5 µM
Summary of the method: as §2

OV90 = test: as above; settings: Gynecologic cancer cell panel viability, ATPlite luminescence, 48 h; series mostly up to 57.5 µM
Summary of the method: as §2

[1] = qHTS assay to identify inhibitors of the type 1 interferon - major histocompatibility complex class I in skeletal muscle: Counter screen cell viability and HiBit confirmation (AID 1347412); settings: iHSKM muscle cells + IFN-b, HiBiT or CellTiter-Glo, 24 h; also: nearly all actives have a fitted effect of over 60% in size
Summary of the method: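 Human myoblast knock-in line, 4.0 ng/ml IFN-beta stimulation, 24 h compound treatment. Endpoints: HiBiT lytic luminescence (HLA-B level) and CellTiter Glo (ATP). Dosing 12 concentrations, 3-fold steps, 46 uM highest final.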

PA-1 = test: Primary qHTS to identify gynecologic anti-cancer compounds using libraries of approved drugs and bioactive compounds (AID 1345084); settings: Gynecologic cancer cell panel viability, ATPlite luminescence, 48 h; series mostly up to 57.5 µM; also: nearly all actives have a fitted effect of over 55% in size
Summary of the method: as §2

astro = test: Drug repurposing screens with cells derived from glioblastoma tumor samples (AID 1345199); settings: viability, ATP luminescence, 48 h; series mostly up to 45.9 µM; also: nearly all actives have a fitted effect of over 40% in size
Summary of the method: (§3)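 Four patient lines of CD133+ GBM neurospheres were screened at several concentrations; hits were retested in those lines plus three slower-growing GBM lines, using 48-hour treatment and ATP-based viability.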

CAOV3 = test: Primary qHTS to identify gynecologic anti-cancer compounds using libraries of approved drugs and bioactive compounds (AID 1345084); settings: Gynecologic cancer cell panel viability, ATPlite luminescence, 48 h; series mostly up to 57.5 µM; also: nearly all actives have a fitted effect of over 55% in size
Summary of the method: as §2

CASKI = test: as above; settings: Gynecologic cancer cell panel viability, ATPlite luminescence, 48 h; series mostly up to 57.5 µM
Summary of the method: as §2

[2] = Drug repurposing screens with cells derived from glioblastoma tumor samples (AID 1345199); settings: GBM patient neurospheres viability, ATP luminescence, 48 h; also: nearly all actives have a fitted effect of over 40% in size
Summary of the method: as §3
% is scaled to controls: 0 for no effect and ±100 for the full control effect; potency is read from the fitted curve at half-maximal effect.

CN1CCN(CCOc2cc(OC3CCOCC3)c3c(Nc4c(Cl)ccc5c4OCO5)ncnc3c2)CC1
inactive: Potency (MKL-1) | Potency (MKL-2) | Potency (UISO) | Potency (WaGa) | Potency (Es-2) | Potency (HeLa) | Potency (Hek293T) | Potency (JEG-3) | Potency (Tov112D)
active: Potency (SKOV3) 3.55 µM | Potency (Tov-21-G) 2.24 µM

C=C1C(=O)[C@@]23C(CC[C@@H]1[C@H]2O)[C@@]12CO[C@]3(O)[C@@H](O)[C@@H]1C(C)(C)CC[C@@H]2O (stereo partly drawn)
inactive: Potency (HeLa) | Potency (OV90) | Potency (Tov112D)
active: Potency (MKL-1) 1.18 µM | Potency (MKL-2) 935 nM | Potency (UISO) 14.8 µM | Potency (WaGa) 833 nM | Potency (C33A) 28.2 µM | Potency (Hek293T) 28.2 µM | Potency ([1]; HiBiT) 8.83 µM | Potency ([1]; Viability) 35.2 µM

CC1=C(/C=C/C(C)=C/C=C/C(C)=C/C(=O)Nc2ccc(O)cc2)C(C)(C)CCC1
active: Potency (MKL-1) 26.6 µM | Potency (MKL-2) 10600 nM | Potency (UISO) 9.44 µM | Potency (WaGa) 23700 nM | Potency (C33A) 7.94 µM | Potency (Hek293T) 20 µM | Potency (OV90) 31.6 µM | Potency (PA-1) 4.47 µM | Potency (Tov-21-G) 20 µM | Potency (astro) 11.2 µM

CCS(=O)(=O)N1CC(CC#N)(n2cc(-c3ncnc4[nH]ccc34)cn2)C1
inactive: Potency (MKL-1) | Potency (MKL-2) | Potency (UISO) | Potency (WaGa) | Potency (C33A) | Potency (CAOV3) | Potency (CASKI) | Potency (Es-2) | Potency (HeLa) | Potency (Hek293T) | Potency (JEG-3) | Potency (OV90) | Potency (PA-1) | Potency (Tov112D) | activity change, negative = inhibition ([1]; Viability, at 45.9 µM (top of the series)) -4.12%

CCN(CC)CCOC(=O)c1ccc(N)cc1
inactive: Potency (MKL-1) | Potency (MKL-2) | Potency (UISO) | Potency (WaGa) | Potency (C33A) | Potency (CASKI) | Potency (Es-2) | Potency (HeLa) | Potency (Hek293T) | Potency (JEG-3) | Potency (OV90) | Potency (PA-1) | Potency (SKOV3) | Potency (Tov-21-G) | Potency (Tov112D) | activity, negative = cell killing ([2]; at 20 µM (top of the series), tumour line C) 5.7% | activity, negative = cell killing ([2]; at 21.2 µM (top of the series), tumour line B) -3.94% | activity, negative = cell killing ([2]; at 21.2 µM (top of the series), tumour line D) 2% | activity, negative = cell killing ([2]; at 21.3 µM (top of the series), tumour line A) -17.4% | Potency (astro)

CC(C)(C)OC(=O)N[C@H]1CCCCCC=C[C@@H]2C[C@@]2(C(=O)NS(=O)(=O)C2CC2)NC(=O)[C@@H]2C[C@@H](OC(=O)N3Cc4cccc(F)c4C3)CN2C1=O
inactive: Potency (MKL-1) | Potency (MKL-2) | Potency (UISO) | Potency (WaGa) | Potency (C33A) | Potency (CASKI) | Potency (Es-2) | Potency (HeLa) | Potency (Hek293T) | Potency (JEG-3) | Potency (OV90) | Potency (PA-1) | Potency (SKOV3) | Potency (Tov-21-G) | Potency (Tov112D)

COc1ccc2c(Oc3ccc(NC(=O)c4c(C)n(CC(C)(C)O)n(-c5ccccc5)c4=O)nc3)ccnc2c1
inactive: Potency (MKL-1) | Potency (MKL-2) | Potency (UISO) | Potency (WaGa) | Potency (C33A) | Potency (CAOV3) | Potency (CASKI) | Potency (Es-2) | Potency (HeLa) | Potency (Hek293T) | Potency (JEG-3) | Potency (OV90) | Potency (Tov112D)
active: Potency (PA-1) 31.6 µM

COC[C@@H](c1ccc(C(F)(F)F)cc1)N1CCN(C2(C)CCN(C(=O)c3c(C)ncnc3C)CC2)C[C@H]1C
inactive: Potency (MKL-1) | Potency (MKL-2) | Potency (UISO) | Potency (WaGa) | Potency (C33A) | Potency (CASKI) | Potency (Es-2) | Potency (HeLa) | Potency (Hek293T) | Potency (JEG-3) | Potency (OV90) | Potency (PA-1) | Potency (Tov-21-G) | Potency (Tov112D)

CCN1CCC[C@H]1CNC(=O)c1cc(S(N)(=O)=O)ccc1OC
inactive: Potency (MKL-1) | Potency (MKL-2) | Potency (UISO) | Potency (WaGa) | Potency (C33A) | Potency (CASKI) | Potency (Es-2) | Potency (HeLa) | Potency (Hek293T) | Potency (JEG-3) | Potency (OV90) | Potency (PA-1) | Potency (SKOV3) | Potency (Tov-21-G) | Potency (Tov112D) | activity, negative = cell killing ([2]; at 45.9 µM (top of the series), tumour line B) 0.712% | activity, negative = cell killing ([2]; at 45.9 µM (top of the series), tumour line D) -10.3% | activity, negative = cell killing ([2]; at 46 µM (top of the series), tumour line A) -29.7% | activity, negative = cell killing ([2]; at 46.1 µM (top of the series), tumour line C) 1.29% | Potency (astro)

CC[C@]1(O)C[C@@H]2CN(CCc3c([nH]c4ccccc34)[C@@](C(=O)OC)(c3cc4c(cc3OC)N(C)[C@H]3[C@@](O)(C(=O)OC)[C@H](OC(C)=O)[C@]5(CC)C=CCN6CC[C@]43[C@@H]65)C2)C1
active: Potency (MKL-1) 75 nM and 168 nM | Potency (MKL-2) 75 nM and 150 nM | Potency (UISO) 0.237 µM | Potency (WaGa) 26.6 nM and 75 nM | Potency (C33A) 1.58 µM | Potency (Es-2) 1.12 µM and 708 nM and 794 nM | Potency (HeLa) 316 nM and 1.12 µM and 631 nM | Potency (JEG-3) 0.631 µM | Potency (OV90) 11.2 µM and 4.47 µM and 7.94 µM | Potency (PA-1) 316 nM and 355 nM | Potency (Tov-21-G) 316 nM and 447 nM and 631 nM | Potency (Tov112D) 158 nM and 316 nM

COc1ncc(-c2ccc3nccc(-c4ccnnc4)c3c2)cc1NS(=O)(=O)c1ccc(F)cc1F
active: Potency (MKL-1) 1.48 µM | Potency (MKL-2) 105 nM | Potency (UISO) 0.0235 µM | Potency (WaGa) 526 nM | Potency (HeLa) 631 nM | Potency (Hek293T) 0.1 µM | Potency (JEG-3) 25.1 µM | Potency (OV90) 3.55 µM | Potency (PA-1) 0.355 µM | Potency (Tov-21-G) 12.6 µM

NS(=O)(=O)c1cccc2c1C(=O)c1cccc(O)c1C2=O
active: Potency (MKL-1) 0.132 µM | Potency (MKL-2) 264 nM | Potency (UISO) 0.662 µM | Potency (WaGa) 132 nM | Potency ([1]; HiBiT) 0.557 µM | Potency ([1]; Viability) 0.496 µM
